In the library only some 7.8% were active in any assay of this set; here they are far more common.
Vaccinia Venus: vaccinia inhibition (Venus reporter); 330,000 compounds, 0.46% hits; Potency, µM (titrated, usually from 36.5 µM), for the others: top-dose activity change, negative = inhibition, most hits filed as inhibitors; Vaccinia virus Venus reporter expression, fluorescence; calls by dose curve; tested in A549 cells; further: potency means the concentration at half of the fitted maximal effect; nearly all actives have a fitted effect of over 30% in size
Vaccinia mCherry: vaccinia inhibition (mCherry reporter). Vaccinia virus mCherry reporter infection, fluorescence. Potency, µM (top dose mostly 36.5 µM), inactives show at the highest dose activity change, negative = inhibition, most hits filed as inhibitors. 310,000 compounds, 0.63% hits; calls by dose curve; tested in A549 cells; further: potency means the concentration at half of the fitted maximal effect; nearly all actives have a fitted effect of over 35% in size
MARV entry inh: blocks Marburg virus binding to or entry into cells; Marburg virus pseudotyped entry inhibition, cell reporter; Potency, µM (series often up to 37.8 µM), for the others: at the highest dose activity change, negative = inhibition, hits mostly inhibitors; 300,000 compounds, 1.8% hits; calls by dose curve; tested in HEK293 cells; further: potency means the concentration at half of the fitted maximal effect
Lassa entry inh: blocks Lassa virus binding to or entry into cells | 300,000 compounds, 1.2% hits | Lassa virus pseudotype entry inhibition, cell reporter | Potency, µM (top dose mostly 37.9 µM), inactives show at the top dose activity change, negative = inhibition, usual class: inhibitors; calls by dose curve; tested in HEK293 cells; further: potency means the concentration at half of the fitted maximal effect; nearly all actives have a fitted effect of over 50% in size
HCMV antiviral: human cytomegalovirus inhibition; HFF cells, HCMV-luciferase reporter, 72 h; active compounds read low; activity change, negative = inhibition, % at 57.5 µM; 410,000 compounds, 4.5% hits; in the data active means activity change below about -60%; inconclusive means no clear call, values can overlap the other calls; inactive means above about -39%
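Cell-based, HFFs, 1000 cells/well, 16 h 37C; cpds in DMSO + HCMV-luc, MOI 1 PFU/cell; 72 h 37C; OneGlo luminescence after 5 min RT; norm. to buffer vs Salinomycin 10uM.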
HCV inhibitor: blocks hepatitis C virus. Huh7.5.1 HCVcc-Cre infection, luciferase reporter, 44 h. Potency, µM (highest dose often 41.8 µM), without a hit: at the top dose activity change, negative = inhibition, hits mostly inhibitors. 340,000 compounds, 3.4% hits. AID 651820; active means well fitted inhibition curve with a large enough effect; inconclusive means small, poorly fitted or top-dose-only effect, or another doubt; inactive means no such curve, though single readings can be large or run the other way; further: potency means the concentration at half of the fitted maximal effect
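HCVcc-Cre virus at an moi near 0.5 was added right after compound to cells cultured 4 h from seeding (1,000 cells/well). Luciferase activity was determined 44 h later, 15 min after substrate addition at RT.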
* hit, by the source's call; i = inactive; u = inconclusive; x = not tested or not shown; ! = not confirmed by another sample; [ ] = dose if it differs, or a comment. On the % scale 0 is the no-effect control and ±100 the full control effect.

SMILES	Vaccinia Venus	Vaccinia mCherry	MARV entry inh	Lassa entry inh	HCMV antiviral	HCV inhibitor
Cc1ccc(OCC(=O)Nc2ccc3nc(Nc4cccc(Cl)c4)cc(C)c3c2)cc1	11%	3%	0%[46.1 µM]	u	4	x
C=CCn1c(SCC(=O)Nc2ccc(F)cc2)nc2ccccc2c1=O	x	x	x	x	-23	-20%
CC1(C)N=C(N)N=C(N)N1c1cccc(C#N)c1	4.5µM*	2µM*	u	2.5µM*	-77*	u
O=C1CC(N(CCc2ccccc2)C(=S)Nc2cc(Cl)ccc2Cl)C(=O)N1c1c(Cl)cccc1Cl (stereo not drawn)	u	u	13µM*	u	-25	u
O=c1c2ccccc2c(-c2ccccc2)nn1Cc1ccc(Cl)cc1	-19%	-14%	-28%	0%	22	1%
O=C(CSc1ccc(F)cc1)Nc1ccccc1Br	-1%	-14%	4%	0%	-61*	-28%
O=C(Nc1ccc(C(=O)N2CCCc3ccccc32)cc1)c1cccs1	-14%	i	11µM*	-27%[46.1 µM]	43	-25%
COc1ccc(S[C@]2(c3nc(C)no3)CC(=O)N(c3ccc(OC)cc3)[C@@H]2c2ccc(OC)cc2)cc1	x	x	x	x	-8	x
Fc1ccc(NN2CCOCC2)cc1-c1noc2ccccc12	x	x	x	x	-5	x
O=C(CN(c1cccc([N+](=O)[O-])c1)S(=O)(=O)c1ccccc1)NCc1ccccc1	-4%	i	-7%	-2%	-32	8%
Cc1ccc(Oc2nnc(-c3cccs3)c3ccccc23)cc1C	u	-21%	u	-16%	-62*	-7%
O=C(CN1CCOCC1)N1CC(=O)N2[C@@H](CO)[C@H](c3ccc(Br)cc3)[C@@H]2C1	x	x	x	x	-2	x
Cc1cccc(N2C(=O)CC(Sc3nccc(C)n3)C2=O)c1 (stereo not drawn)	-10%	i	11%	-4%	-98*	-11%
COc1ccc2cc(CO)c3cc(OC)c(OC)cc3c2c1	u	u	x	x	-14	13µM*
COc1ccc(C(=O)N2CCC(c3c[nH]c4ccccc34)(c3c[nH]c4ccccc34)CC2)cc1	-14%	-28%	u	u	19	x
CCC12CN3CC(C)(CN(C1)C3c1c[nH]c3ccccc13)C2=O (stereo not drawn)	-13%	-6%	6%[46.1 µM]	-22%[46.1 µM]	-3	x
CCOC(=O)C1(CCOc2ccccc2)CCN(Cc2ccc(NC(C)=O)cc2)CC1	-9%	-11%	-22%[46.1 µM]	7%	30	-24%
COC(=O)c1ccc(N2CCC(c3cc(-c4ccc(OC)cc4)n[nH]3)CC2)c([N+](=O)[O-])c1	x	x	u	u	-33	11µM*
CC(NC(=O)CSc1nc(-c2ccccc2F)nc2cc(=O)[nH]n12)c1nc2ccccc2n1C (stereo not drawn)	1%	4%	x	24%[46.1 µM]	11	x
CCC(=O)NC(c1ccco1)c1cc(Cl)c2cccnc2c1O (stereo not drawn)	u	7.9µM*	u	u	-97*	6.3µM*
CCC(=O)N=c1sc2cc(F)cc(F)c2n1C	-2%	i	x	x	-62*	-20%
C=CC(=O)Nc1cccc(Oc2ncnc3[nH]cc(-c4cnc5ccccc5c4)c23)c1	11µM*	u	x	x	16	u
Cc1ccccc1OCCCCn1c(CO)nc2ccccc21	-13%	i	u	u	-94*	11µM*
Cc1ccc(NC(=O)Cn2c(-c3ccc(F)cc3)cnc2SCC(=O)Nc2c(C)cccc2C)cc1	-3%	1%	u	u	-78*	1%
CCc1ccc(-c2cc(C)no2)cc1S(=O)(=O)N1CCOc2ccccc21	-12%	i	u	u	-74*	11µM*
SMILES	Vaccinia Venus	Vaccinia mCherry	MARV entry inh	Lassa entry inh	HCMV antiviral	HCV inhibitor
Cc1ccccc1OCC(=O)Nc1cc(S(=O)(=O)N2CCCCC2)ccc1N1CCN(C)CC1	u	u	u	u	u	11µM*
N#CC1C(=O)N=C(SCC(=O)c2ccc(Br)cc2)N=C1c1cccs1 (stereo not drawn)	x	x	-3%[46.1 µM]	x	x	x
O=C(N/N=C\c1ccc(CNS(=O)(=O)c2ccccc2)o1)C(=O)Nc1ccc(F)cc1	-30%	i	-14%	6%	10	-4%
O=C(N/N=C/c1ccc(F)cc1)c1cc(-c2ccc3c(c2)OCO3)n[nH]1	-20%[7.34 µM]	-10%[7.34 µM]	1%[46.1 µM]	8.9µM*	46	u
CCC(=O)NC(c1ccco1)c1cc(Cl)c2cccnc2c1OC (stereo not drawn)	x	x	x	x	-4	x
Cc1ccc(Nc2nc(-c3cccs3)cs2)nc1	x	x	x	x	103	u
Cc1ccc(-n2c3c(cc(C(=O)Nc4cccc(Cl)c4)c2=O)C(=O)CC(C)(C)C3)cc1	-6%	i	x	-28%[46.1 µM]	56	x
COC(=O)C1CCN(Cc2ccc3c(c2)CN(C(=O)c2ncc(C)[nH]2)CCO3)CC1	6%	-8%	x	x	x	x
CN(C)CCN(CC1CCCN(Cc2ccccc2F)C1)C(=O)c1ccc(Cl)cc1 (stereo not drawn)	-9%	u	8.9µM*	u	-4	u
O=C(Nc1ccc(Cl)cc1)N1CCN(c2ccc3nnc(-c4ccc(F)cc4)n3n2)CC1	11µM*	u	u	u	-63*!	u
O=C(NCC1COc2ccccc2O1)c1cccc(S(=O)(=O)N2CCN(c3ccccc3)CC2)c1 (stereo not drawn)	-25%	-24%	u	-20%	-76*	u
O=c1[nH]c(=O)n(C2C[C@H](O)[C@@H](CO)O2)cc1C(F)(F)F (stereo partly drawn)	u	0.5µM*	x	x	-7	-1%
Cc1ccc(C(=O)c2ccccc2C(=O)OCC(=O)Nc2ccc(SC(F)F)cc2)cc1	u	u	u	11µM*	-34	u
Cc1cccc(C2c3[nH]c4ccccc4c3CCN2Cc2cccn2-c2ncccn2)c1 (stereo not drawn)	4%	i	u	11µM*	-32	-15%
O=C(NC1CCCCC1)N1CC(=O)N2[C@H](CO)[C@H](c3ccc(Br)cc3)[C@@H]2C1	x	x	x	x	-18	x
COc1ccc(CCNC(=O)c2cc(S(=O)(=O)N3CCC4(CC3)OCCO4)ccc2F)cc1OC	-5%	i	u	u	-29	11µM*
COc1ccc(-c2nc3ccc(NS(C)(=O)=O)cc3o2)cc1	8%	7%	u	u	90	x
Cc1cc(C)nc(/N=C(\N)Nc2cccc(OCc3ccccc3)c2)n1	x	x	x	x	-73*	u
CN1[C@@H]2CC[C@H]1CC(O[C@@H](c1ccccc1)c1ccc(Cl)cc1)C2 (stereo partly drawn)	x	x	3.2µM*	x	x	x
O=C(Nc1cccc(Cl)c1)C1CCN(c2nc3ccccc3nc2C(F)(F)F)CC1	-1%	2%	x	20%[46.1 µM]	-11	x
CCc1ccc(NCc2cc3ccc(OC)cc3n(CC(=O)Nc3ccccc3OC)c2=O)cc1	1%	-8%	x	u	10	x
Cc1ccc(CN2CCOc3ccc(CN4CCC(O)(c5cccnc5)CC4)cc3C2)cc1	-21%	-28%	x	x	x	x
COc1ccc(OC)c(NC(=O)COC(=O)/C=C/c2c(C)nn(C3CCS(=O)(=O)C3)c2Cl)c1 (stereo not drawn)	-25%	x	-6%	-2%	-15	-22%
CC(=O)N1CN(C2CCCC2)Cc2c1sc1c2CCCC1	x	x	-22%	0%	14	-14%
CCCCOc1ccc(C(C)NC(=O)c2cccc(Nc3nc4ccccc4n4nnnc34)c2)cc1 (stereo not drawn)	u	u	x	0%[46.1 µM]	-98*	x

Source: PubChem (National Center for Advancing Translational Sciences (NCATS))
